TROY signal inh – inhibitors of TROY-driven NF-kB signaling, primary screen, Q293 LMP1-TROYcd cells, NF-kB luciferase, uHTS | Q293 LMP1-TROYcd NF-kB luciferase reporter, 4 h | inhibition, % at 10 µM | actives 0.98% (n = 360,000);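 active = compounds whose plate-normalised and pattern-corrected inhibition of the luciferase reporter signal at the single screening dose is 50% or more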
EBV LMP1 NFkB – EBV LMP1-driven NF-kappaB luciferase reporter inhibitors, primary screen, cell-based, luminescence, single point | LMP1-induced NF-kappaB luciferase reporter cells | inhibition, % at 12.5 µM | actives 0.69% (n = 350,000) | AID 504558, 2011; in the data active = inhibition above about 41%
LGR2 antag – inhibitors of bursicon-induced LGR2 CRE-luciferase signal, primary screen, cell-based, HEK293, CRE-luciferase reporter, bursicon stimulation. bursicon-stimulated, 4 h. inhibition, % at 9.99 µM. actives 0.35% (n = 380,000). AID 720647, 2013;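 active = drop in luminescence signal, shown as inhibition above about 50% in the replicate tests, limit read from the data, passing the limit was not always enough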;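 note: agonist challenge used bursicon conditioned medium at about half maximal strength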
EWS-Fli inh – EWS/Fli-driven NR0B1 reporter inhibitors, primary screen, A673 cells, NR0B1 luciferase, luminescence, MLPCN library; inhibition, % at 12.6 µM; viability-normalised; actives 0.67% (n = 350,000);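 active = mean inhibition of at least 50% after viability correction, with every replicate also passing that limit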;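 note: firefly luciferase signal divided by Alamar Blue viability fluorescence both relative to DMSO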
TWEAK-Fn14 inh – inhibitors of TWEAK-Fn14 signaling, primary screen, luciferase reporter cells, uHTS; actives 2% (n = 360,000); TWEAK-stimulated Fn14 reporter cells, luciferase luminescence, 8 h; inhibition, % at 10 µM; in the data active = inhibition above about 50%
DNA binding – DNA binders by acridine orange displacement, dose response, counter-screen for EWS/Fli inhibitor project, biochemical, fluorescence polarization, cherry-pick. shares compounds with EWS-Fli inh. salmon sperm DNA acridine orange fluorescence polarization. AC35, µM (doses to about 68 µM). actives 2% (n = 640). AID 720586, 2013;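 active = fitted curve reaches a 35% signal fall AC35 below twice the sample's top valid tested dose, actives reach about 48 µM in these data; inactive = the rest, including activity in the rising direction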;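 note: lower polarization ratio signals compound binding to DNA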
Of the large screens only hits and unclear results are named; the others gave an inactive call (follow-up assays come after a bar, where shown). Sampled rows, rich in hits. Any-hit rate of the full collection: about 2.6%.

COC1C(O)C(C)OC(OC2C(Oc3cccc4c(O)c5c(=O)oc6ccc(C)c7c(=O)oc(c34)c5c67)OC(C)C(O)C2O)C1O (stereo unspecified)	EWS-Fli inh 68.8 | DNA binding inactive
Cn1cccc1/C=C1\C(=O)NC(=O)N(Cc2ccco2)C1=O	none (no result: EWS-Fli inh)
O=C1NC(=O)N(Cc2ccccc2)C(=O)/C1=C\C=C\c1ccco1	EWS-Fli inh 65.0 | DNA binding inactive
C/C=C/c1ccc([C@H]2[C@@H](CO)N3CCCCN(C(=O)Cc4ccncc4)C[C@H]23)cc1	none (no result: TROY signal inh, EBV LMP1 NFkB, TWEAK-Fn14 inh)
CC(C)c1oc(=O)cc2c1[C@@H](O)[C@H]1OC(=O)[C@@]3(C)CC[C@@H](O)[C@@]2(C)C13 (stereo partly specified)	LGR2 antag 67.0, EWS-Fli inh 62.4 | DNA binding inactive
O=C(O)[C@@H]1[C@@H](CO)[C@@H]2Cn3c(ccc(-c4ccncc4)c3=O)[C@H]1N2C(=O)C1CC1	none (no result: TROY signal inh, EBV LMP1 NFkB, TWEAK-Fn14 inh)
O=C1NC(=O)N(Cc2ccco2)C(=O)/C1=C/C=C/c1ccco1	EWS-Fli inh 60.6 | DNA binding inactive

High-throughput results deposited in PubChem by several laboratories.
